Data as given in the supplement of paper PMC10849652.
The full data set covers some 8,800 targets. This sample favours those with a hit. About 0.5% of all pairs of compound and target were hits.

How the values were obtained:
Assay in all cases: log2 fold change, soluble protein after heating vs DMSO (PISA); higher = thermal stabilisation; K562 lysate, 10 uM; active = over 0.2 and 3.5 SD of the protein, either way, in both replicates (recomputed)
lapatinib = compound: CS(=O)(=O)CCNCc1ccc(-c2ccc3ncnc(Nc4ccc(OCc5cccc(F)c5)c(Cl)c4)c3c2)o1 [lapatinib]
In short: (§1)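 A 30 min treatment with 10 μM compound was applied to crude K562 extract at 1 mg/mL protein in PBS pH 7.4 with 1 mM MgCl2. Heating for 3 min spanned 48°C-58°C, after which aliquots were pooled, adjusted to 0.5% NP-40 at 4°C and spun at 21,000xg for 90 min. TMTpro 16plex LC-MS/MS of the supernatant, with channel sums equalised, gave values recorded as log-two fold change in thermal stability against solvent controls, from duplicates.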

pictilisib = compound: CS(=O)(=O)N1CCN(Cc2cc3nc(-c4cccc5[nH]ncc45)nc(N4CCOCC4)c3s2)CC1 [pictilisib]
In short: as §1

crizotinib = compound: C[C@@H](Oc1cc(-c2cnn(C3CCNCC3)c2)cnc1N)c1c(Cl)ccc(F)c1Cl [crizotinib]
In short: as §1

[1] = compound: C[C@H](C1=CC=C(C=C1)C(=O)NC2=C3C=CNC3=NC=C2)N
In short: as §1

duvelisib = compound: C[C@H](Nc1ncnc2nc[nH]c12)c1cc2cccc(Cl)c2c(=O)n1-c1ccccc1 [duvelisib]
In short: as §1

gandotinib = compound: Cc1cc(Nc2cc(CN3CCOCC3)c3nc(C)c(Cc4ccc(Cl)cc4F)n3n2)n[nH]1 [gandotinib]
In short: as §1

tozasertib = compound: Cc1cc(Nc2cc(N3CCN(C)CC3)nc(Sc3ccc(NC(=O)C4CC4)cc3)n2)n[nH]1 [tozasertib]
In short: as §1

doramapimod = compound: Cc1ccc(-n2nc(C(C)(C)C)cc2NC(=O)Nc2ccc(OCCN3CCOCC3)c3ccccc23)cc1 [doramapimod]
In short: as §1

bafetinib = compound: Cc1ccc(NC(=O)c2ccc(CN3CC[C@H](N(C)C)C3)c(C(F)(F)F)c2)cc1Nc1nccc(-c2cncnc2)n1 [bafetinib]
In short: as §1

[2] = compound: Cc1cccc(CC(=O)N2CCc3c2ccc(-c2cn(C)c4ncnc(N)c24)c3F)n1
In short: as §1

nilotinib = compound: Cc1cn(-c2cc(NC(=O)c3ccc(C)c(Nc4nccc(-c5cccnc5)n4)c3)cc(C(F)(F)F)c2)cn1 [nilotinib]
In short: as §1

[3] = compound: Cc1nc(Nc2n[nH]c3c2CN(C(=O)N[C@H](CN(C)C)c2ccccc2)C3(C)C)c2sccc2n1
In short: as §1

dasatinib = compound: Cc1nc(Nc2ncc(C(=O)Nc3c(C)cccc3Cl)s2)cc(N2CCN(CCO)CC2)n1 [dasatinib]
In short: as §1

[4] = compound: Cc1ncc(-c2ccnc(Nc3ccc(S(C)(=O)=O)cc3)n2)n1C(C)C
In short: as §1

[5] = compound: Cn1cc(-c2ccc3c(c2)CCN3C(=O)Cc2cccc(C(F)(F)F)c2)c2c(N)ncnc21
In short: as §1

quisinostat = compound: Cn1cc(CNCC2CCN(c3ncc(C(=O)NO)cn3)CC2)c2ccccc21 [quisinostat]
In short: as §1

tipifarnib = compound: Cn1cncc1[C@@](N)(c1ccc(Cl)cc1)c1ccc2c(c1)c(-c1cccc(Cl)c1)cc(=O)n2C [tipifarnib]
In short: as §1

[6] = compound: NC(=O)Nc1cc(-c2cccc(F)c2)sc1C(=O)N[C@H]1CCCNC1
In short: as §1

[7] = compound: NC(=O)c1cnc(N[C@@H]2CCCC[C@@H]2N)nc1Nc1cccc(-n2nccn2)c1
In short: as §1

[8] = compound: NC1(c2ccc(-c3nc4ccn5c(=O)[nH]nc5c4cc3-c3ccccc3)cc2)CCC1
In short: as §1

Measured: log2 fold change

VAV3 isoform 4 (UniProt Q9UKW4)
Sequence of UniProt Q9UKW4 (Q9UKW4 whole entry, looked up): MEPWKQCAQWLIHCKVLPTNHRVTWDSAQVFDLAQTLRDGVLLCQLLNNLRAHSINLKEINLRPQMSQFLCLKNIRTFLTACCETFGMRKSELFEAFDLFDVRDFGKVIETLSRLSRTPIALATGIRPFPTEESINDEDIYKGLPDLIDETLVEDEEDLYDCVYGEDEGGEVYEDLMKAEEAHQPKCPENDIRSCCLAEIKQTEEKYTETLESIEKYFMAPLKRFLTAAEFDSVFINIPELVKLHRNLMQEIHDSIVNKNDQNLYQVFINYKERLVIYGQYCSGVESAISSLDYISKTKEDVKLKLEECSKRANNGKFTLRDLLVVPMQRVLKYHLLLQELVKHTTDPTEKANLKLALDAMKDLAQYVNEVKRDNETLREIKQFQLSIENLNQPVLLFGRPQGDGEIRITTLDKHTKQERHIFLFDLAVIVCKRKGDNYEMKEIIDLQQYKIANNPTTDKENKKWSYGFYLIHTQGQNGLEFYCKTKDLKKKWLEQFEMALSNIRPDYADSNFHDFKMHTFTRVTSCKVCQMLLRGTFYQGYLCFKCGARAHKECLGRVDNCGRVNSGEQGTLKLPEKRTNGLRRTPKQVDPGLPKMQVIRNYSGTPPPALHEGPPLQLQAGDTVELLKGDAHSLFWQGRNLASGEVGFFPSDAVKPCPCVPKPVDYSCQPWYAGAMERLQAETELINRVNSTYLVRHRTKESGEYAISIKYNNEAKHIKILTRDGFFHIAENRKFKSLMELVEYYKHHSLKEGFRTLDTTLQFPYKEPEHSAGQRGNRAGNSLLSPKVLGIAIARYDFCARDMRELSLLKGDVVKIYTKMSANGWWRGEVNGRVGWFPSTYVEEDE
active: [1] -0.655
inactive: lapatinib -0.167 | pictilisib -0.057 | crizotinib -0.217 | duvelisib -0.008 | gandotinib 0.135 | tozasertib -0.093 | doramapimod 0.325 | bafetinib 0.023 | [2] 0.242 | nilotinib 0.155 | [3] -0.028 | dasatinib -0.061 | [4] -0.055 | [5] 0.08 | quisinostat 0.121 | tipifarnib -0.012 | [6] -0.017 | [7] -0.054 | [8] 0.038

UNC13D (UniProt Q70J99)
inactive: lapatinib -0.032 | pictilisib -0.032 | crizotinib -0.038 | [1] 0.029 | duvelisib -0.039 | gandotinib -0.089 | tozasertib -0.015 | doramapimod 0.009 | bafetinib -0.066 | [2] 0.002 | nilotinib 0.043 | [3] -0.014 | dasatinib -0.05 | [4] 0 | [5] 0 | quisinostat -0.079 | tipifarnib -0.006 | [6] 0.05 | [7] 0.022 | [8] -0.024

YTHDF3 (UniProt Q7Z739)
inactive: lapatinib -0.065 | pictilisib 0.05 | crizotinib 0.01 | [1] -0.035 | duvelisib 0.017 | gandotinib 0.107 | tozasertib -0.03 | doramapimod 0.078 | bafetinib -0.073 | [2] 0.097 | nilotinib -0.246 | [3] -0.038 | dasatinib 0.022 | [4] 0.014 | [5] -0.006 | quisinostat -0.06 | tipifarnib -0.311 | [6] 0.063 | [7] -0.016 | [8] -0.039

XPO6 (UniProt Q96QU8)
Sequence of UniProt Q96QU8 (Q96QU8 whole entry, looked up): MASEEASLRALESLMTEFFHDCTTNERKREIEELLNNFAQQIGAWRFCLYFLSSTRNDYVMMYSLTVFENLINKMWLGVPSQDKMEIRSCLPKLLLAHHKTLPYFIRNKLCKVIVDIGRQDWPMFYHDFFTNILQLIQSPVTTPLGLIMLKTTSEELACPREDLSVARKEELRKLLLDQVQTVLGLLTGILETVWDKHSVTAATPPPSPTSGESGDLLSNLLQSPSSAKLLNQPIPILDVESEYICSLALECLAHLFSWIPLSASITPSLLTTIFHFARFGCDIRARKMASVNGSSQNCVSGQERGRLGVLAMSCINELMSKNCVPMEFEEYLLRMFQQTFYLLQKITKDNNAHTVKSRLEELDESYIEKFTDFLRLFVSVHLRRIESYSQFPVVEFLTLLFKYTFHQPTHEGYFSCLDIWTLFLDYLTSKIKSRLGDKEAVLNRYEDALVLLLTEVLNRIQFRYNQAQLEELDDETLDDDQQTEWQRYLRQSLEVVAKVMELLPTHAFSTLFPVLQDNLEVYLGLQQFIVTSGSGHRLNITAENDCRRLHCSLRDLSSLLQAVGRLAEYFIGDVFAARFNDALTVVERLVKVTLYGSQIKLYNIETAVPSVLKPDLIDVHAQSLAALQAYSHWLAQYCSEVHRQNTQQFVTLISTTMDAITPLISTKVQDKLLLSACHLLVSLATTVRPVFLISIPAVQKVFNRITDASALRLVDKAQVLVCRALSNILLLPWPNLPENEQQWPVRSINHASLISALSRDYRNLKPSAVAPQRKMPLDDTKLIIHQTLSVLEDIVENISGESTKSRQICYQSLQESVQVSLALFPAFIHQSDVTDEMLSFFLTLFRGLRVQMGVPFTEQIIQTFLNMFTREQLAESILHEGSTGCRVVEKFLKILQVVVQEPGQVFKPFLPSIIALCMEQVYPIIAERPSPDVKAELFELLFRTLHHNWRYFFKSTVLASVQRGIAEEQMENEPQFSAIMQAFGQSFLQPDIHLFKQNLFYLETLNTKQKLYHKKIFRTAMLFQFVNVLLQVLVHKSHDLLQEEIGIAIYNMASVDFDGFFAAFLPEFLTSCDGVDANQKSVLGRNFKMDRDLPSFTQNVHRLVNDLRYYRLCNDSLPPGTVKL
inactive: lapatinib -0.012 | pictilisib -0.069 | crizotinib -0.086 | [1] -0.158 | duvelisib 0.06 | gandotinib 0.005 | tozasertib 0.072 | doramapimod 0.034 | bafetinib -0.105 | [2] 0.175 | nilotinib 0.005 | [3] 0.027 | dasatinib -0.008 | [4] -0.054 | [5] -0.026 | quisinostat -0.123 | tipifarnib -0.018 | [6] 0.078 | [7] 0.033 | [8] -0.04

VAV1 (UniProt P15498)
inactive: lapatinib 0 | pictilisib 0.012 | crizotinib -0.059 | [1] -0.057 | duvelisib 0.071 | gandotinib -0.02 | tozasertib 0.011 | doramapimod -0.044 | bafetinib -0.087 | [2] 0.066 | nilotinib 0.022 | [3] -0.031 | dasatinib 0.007 | [4] 0.009 | [5] 0.04 | quisinostat 0.022 | tipifarnib 0 | [6] -0.018 | [7] 0.007 | [8] -0.054

USP48 (UniProt Q86UV5)
inactive: lapatinib -0.05 | pictilisib 0.037 | crizotinib 0.13 | duvelisib -0.022 | gandotinib 0.068 | tozasertib 0.035 | doramapimod -0.181 | bafetinib -0.134 | [2] 0.182 | nilotinib -0.016 | [3] -0.045 | dasatinib -0.016 | [4] -0.032 | [5] 0.005 | quisinostat 0.19 | tipifarnib 0.033 | [6] -0.077 | [7] 0.005 | [8] -0.012
active: [1] -0.577

USP3 (UniProt Q9Y6I4)
Sequence of UniProt Q9Y6I4 (Q9Y6I4 whole entry, looked up): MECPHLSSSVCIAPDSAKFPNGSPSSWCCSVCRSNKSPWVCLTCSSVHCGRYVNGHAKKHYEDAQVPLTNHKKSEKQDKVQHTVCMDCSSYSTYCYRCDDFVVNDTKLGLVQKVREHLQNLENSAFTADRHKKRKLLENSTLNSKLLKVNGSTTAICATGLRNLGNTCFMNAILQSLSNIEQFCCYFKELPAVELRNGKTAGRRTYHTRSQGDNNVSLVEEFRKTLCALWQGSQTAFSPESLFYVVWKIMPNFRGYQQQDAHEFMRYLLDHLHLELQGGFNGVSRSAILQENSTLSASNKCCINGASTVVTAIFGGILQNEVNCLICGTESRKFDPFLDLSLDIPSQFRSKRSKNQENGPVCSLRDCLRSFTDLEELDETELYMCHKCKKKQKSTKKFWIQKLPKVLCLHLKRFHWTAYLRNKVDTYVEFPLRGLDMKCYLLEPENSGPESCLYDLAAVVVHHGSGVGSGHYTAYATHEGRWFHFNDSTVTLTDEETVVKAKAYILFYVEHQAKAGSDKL
inactive: lapatinib -0.016 | pictilisib 0.001 | crizotinib -0.033 | [1] 0.031 | duvelisib 0.01 | gandotinib -0.056 | tozasertib 0.021 | doramapimod -0.03 | bafetinib 0.01 | [2] -0.04 | nilotinib 0.045 | [3] -0.015 | dasatinib -0.028 | [4] 0.028 | [5] 0.008 | quisinostat -0.01 | tipifarnib -0.054 | [6] 0.107 | [7] -0.005 | [8] -0.042

VPS54 (UniProt Q9P1Q0)
Sequence of UniProt Q9P1Q0 (Q9P1Q0 whole entry, looked up): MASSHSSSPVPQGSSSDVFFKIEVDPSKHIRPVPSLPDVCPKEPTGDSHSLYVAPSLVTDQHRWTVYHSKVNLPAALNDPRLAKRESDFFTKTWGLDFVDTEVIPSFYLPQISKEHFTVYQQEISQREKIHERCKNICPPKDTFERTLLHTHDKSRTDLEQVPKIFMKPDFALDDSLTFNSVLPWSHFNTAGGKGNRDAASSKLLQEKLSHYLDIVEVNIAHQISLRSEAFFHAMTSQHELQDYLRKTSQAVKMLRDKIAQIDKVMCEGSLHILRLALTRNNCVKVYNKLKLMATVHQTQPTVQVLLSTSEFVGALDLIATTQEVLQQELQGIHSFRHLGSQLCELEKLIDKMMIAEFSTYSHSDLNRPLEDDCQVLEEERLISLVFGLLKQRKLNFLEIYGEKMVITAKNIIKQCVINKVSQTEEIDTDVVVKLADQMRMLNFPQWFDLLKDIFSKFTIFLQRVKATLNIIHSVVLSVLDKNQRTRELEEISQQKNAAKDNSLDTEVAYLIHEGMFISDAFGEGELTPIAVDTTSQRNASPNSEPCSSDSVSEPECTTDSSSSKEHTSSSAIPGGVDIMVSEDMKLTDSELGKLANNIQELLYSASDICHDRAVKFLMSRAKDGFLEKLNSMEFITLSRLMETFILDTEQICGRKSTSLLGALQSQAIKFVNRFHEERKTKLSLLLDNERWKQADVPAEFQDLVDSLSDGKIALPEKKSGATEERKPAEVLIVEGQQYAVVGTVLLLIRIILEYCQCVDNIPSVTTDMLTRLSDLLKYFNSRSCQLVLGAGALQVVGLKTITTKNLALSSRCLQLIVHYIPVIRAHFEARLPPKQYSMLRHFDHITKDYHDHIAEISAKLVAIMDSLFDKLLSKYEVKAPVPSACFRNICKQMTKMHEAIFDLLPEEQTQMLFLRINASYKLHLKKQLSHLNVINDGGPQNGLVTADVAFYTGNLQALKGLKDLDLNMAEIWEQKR
inactive: lapatinib -0.018 | pictilisib 0.068 | crizotinib -0.296 | [1] -0.263 | duvelisib -0.012 | gandotinib 0.399 | tozasertib 0.047 | doramapimod 0.066 | bafetinib 0.431 | [2] 0.395 | nilotinib 0.013 | [3] -0.041 | dasatinib -0.112 | [4] 0.205 | [5] 0.146 | tipifarnib -0.111 | [6] 0.065 | [7] 0.089 | [8] -0.121
active: quisinostat -0.409

XPO1 (UniProt O14980)
inactive: lapatinib -0.039 | pictilisib 0 | crizotinib -0.034 | [1] -0.037 | duvelisib -0.026 | gandotinib -0.043 | tozasertib 0.021 | doramapimod -0.001 | bafetinib -0.02 | [2] 0.07 | nilotinib 0.011 | [3] -0.011 | dasatinib -0.038 | [4] -0.014 | [5] 0.021 | quisinostat -0.007 | tipifarnib -0.009 | [6] 0.021 | [7] 0.011 | [8] 0.006

UTP18 (UniProt Q9Y5J1)
inactive: lapatinib 0.032 | pictilisib 0.125 | crizotinib -0.05 | [1] 0.097 | duvelisib -0.065 | gandotinib -0.055 | tozasertib 0.074 | doramapimod -0.025 | bafetinib -0.084 | [2] -0.038 | nilotinib 0.059 | [3] -0.009 | dasatinib 0.005 | [4] -0.179 | [5] -0.03 | quisinostat -0.034 | tipifarnib -0.002 | [6] 0.058 | [7] -0.016 | [8] 0.074

WDR24 (UniProt Q96S15)
inactive: lapatinib -0.004 | pictilisib 0.104 | crizotinib -0.006 | [1] -0.072 | duvelisib 0.004 | gandotinib 0.072 | tozasertib 0.065 | doramapimod -0.166 | bafetinib -0.134 | [2] 0.125 | nilotinib 0.124 | [3] -0.09 | dasatinib -0.072 | [4] 0.05 | [5] -0.022 | quisinostat -0.013 | tipifarnib -0.096 | [6] 0.038 | [7] 0.04 | [8] -0.002

USP16 (UniProt Q9Y5T5)
inactive: lapatinib 0.003 | pictilisib -0.049 | crizotinib -0.018 | [1] 0.003 | duvelisib 0.049 | gandotinib -0.039 | tozasertib 0.006 | doramapimod -0.017 | bafetinib -0.037 | [2] 0.035 | nilotinib 0.016 | [3] 0.005 | dasatinib 0.053 | [4] 0.014 | [5] 0.041 | quisinostat -0.014 | tipifarnib 0.016 | [6] 0.011 | [7] 0.023 | [8] 0.012

WDR7 (UniProt Q9Y4E6)
inactive: lapatinib -0.029 | pictilisib -0.037 | crizotinib -0.058 | [1] -0.076 | duvelisib -0.008 | gandotinib 0.014 | tozasertib -0.012 | doramapimod 0.043 | bafetinib -0.04 | [2] 0.085 | nilotinib 0.001 | [3] -0.018 | dasatinib -0.088 | [4] -0.011 | [5] 0.003 | quisinostat -0.016 | tipifarnib -0.032 | [6] 0.014 | [7] 0.007 | [8] -0.03

ZNF609 (UniProt O15014)
Sequence of UniProt O15014 (O15014 whole entry, looked up): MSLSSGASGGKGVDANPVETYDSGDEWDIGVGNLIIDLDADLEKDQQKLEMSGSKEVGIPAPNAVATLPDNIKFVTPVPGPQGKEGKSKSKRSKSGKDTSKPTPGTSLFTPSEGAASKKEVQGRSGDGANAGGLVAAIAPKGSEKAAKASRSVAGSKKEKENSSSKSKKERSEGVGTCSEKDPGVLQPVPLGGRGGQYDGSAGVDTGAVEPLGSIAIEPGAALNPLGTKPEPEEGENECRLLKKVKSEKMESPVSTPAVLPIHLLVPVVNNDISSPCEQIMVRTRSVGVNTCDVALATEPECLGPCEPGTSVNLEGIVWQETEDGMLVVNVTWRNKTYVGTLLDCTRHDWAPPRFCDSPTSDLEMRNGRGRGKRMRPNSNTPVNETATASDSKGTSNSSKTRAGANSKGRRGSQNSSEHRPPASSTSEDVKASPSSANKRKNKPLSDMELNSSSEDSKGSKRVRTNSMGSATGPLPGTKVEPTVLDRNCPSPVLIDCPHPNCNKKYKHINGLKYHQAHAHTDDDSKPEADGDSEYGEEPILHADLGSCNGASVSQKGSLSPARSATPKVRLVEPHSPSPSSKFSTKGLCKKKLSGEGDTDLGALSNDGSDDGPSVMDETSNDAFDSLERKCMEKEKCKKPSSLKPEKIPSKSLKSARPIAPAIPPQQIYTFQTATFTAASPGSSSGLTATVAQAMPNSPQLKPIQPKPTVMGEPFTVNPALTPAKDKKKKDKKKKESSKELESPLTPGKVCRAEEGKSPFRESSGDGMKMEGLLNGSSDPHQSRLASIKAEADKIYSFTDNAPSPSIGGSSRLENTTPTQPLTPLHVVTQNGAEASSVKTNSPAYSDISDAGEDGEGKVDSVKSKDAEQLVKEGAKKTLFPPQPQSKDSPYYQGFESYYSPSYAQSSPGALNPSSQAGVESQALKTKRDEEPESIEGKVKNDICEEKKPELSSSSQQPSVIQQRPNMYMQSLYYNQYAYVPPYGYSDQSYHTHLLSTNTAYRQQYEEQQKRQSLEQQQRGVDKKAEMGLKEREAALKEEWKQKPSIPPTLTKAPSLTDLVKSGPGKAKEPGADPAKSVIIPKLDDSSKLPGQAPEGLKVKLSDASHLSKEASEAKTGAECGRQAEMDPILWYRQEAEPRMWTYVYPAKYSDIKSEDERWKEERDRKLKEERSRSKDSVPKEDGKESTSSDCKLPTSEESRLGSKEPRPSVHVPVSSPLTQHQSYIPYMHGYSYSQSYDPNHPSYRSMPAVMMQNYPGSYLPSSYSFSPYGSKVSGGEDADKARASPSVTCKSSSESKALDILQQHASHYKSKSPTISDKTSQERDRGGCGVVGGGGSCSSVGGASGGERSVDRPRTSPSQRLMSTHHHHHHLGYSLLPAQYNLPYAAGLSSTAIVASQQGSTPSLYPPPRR
inactive: lapatinib 0.023 | pictilisib -0.054 | crizotinib 0.026 | [1] -0.028 | duvelisib -0.042 | gandotinib 0.16 | tozasertib 0.024 | doramapimod -0.064 | bafetinib -0.111 | [2] 0.187 | nilotinib -0.14 | [3] -0.023 | dasatinib -0.014 | [4] 0.001 | [5] -0.044 | quisinostat -0.006 | tipifarnib 0.01 | [6] 0.061 | [7] -0.015 | [8] 0.003

UNC45A (UniProt Q9H3U1)
inactive: lapatinib -0.006 | pictilisib -0.026 | crizotinib -0.045 | [1] 0.019 | duvelisib -0.003 | gandotinib -0.111 | tozasertib 0 | doramapimod 0.027 | bafetinib -0.018 | [2] 0.021 | nilotinib -0.007 | [3] 0.003 | dasatinib -0.051 | [4] 0.018 | [5] 0.016 | quisinostat -0.047 | tipifarnib -0.015 | [6] 0.03 | [7] 0.016 | [8] -0.001

ZC3H13 (UniProt Q5T200)
inactive: lapatinib -0.013 | pictilisib -0.022 | crizotinib -0.057 | [1] 0.039 | duvelisib 0.041 | gandotinib -0.063 | tozasertib 0.062 | doramapimod 0.149 | bafetinib 0.017 | [2] 0.102 | nilotinib -0.033 | [3] 0.137 | dasatinib -0.035 | [4] 0.144 | [5] -0.044 | quisinostat -0.067 | tipifarnib -0.184 | [6] 0.002 | [7] 0.028 | [8] -0.049
